# Laboratory results reported in ChEMBL document CHEMBL4513216, “Probing the Open Global Health Chemical Diversity Library for Multistage-Active Starting Points for Next-Generation Antimalarials” (ACS Infect Dis, 2020).
# Out of some 69,000 compounds screened, about 8,600 (12%) showed an effect of 50% or more. Many of the other results were omitted from the sample, so strong results are more common in it than they were.
# Tested on: Plasmodium berghei
# Assay: Screen against P. berghei liver stage (PbLuc), transformed with Luciferase, at 10uM
# Format: functional, HepG2
# Details: tested at 10 uM
row,Compound,INHIBITION [%]
1,CS(=O)(=O)N1CCOC2(CCN(c3nccs3)CC2)c2ccccc21,5.36
2,Cc1cc(NC(=O)N2CCN(C)CC2C)n(CCC#N)n1 (stereo not drawn),53.4
3,CCc1cccc(OC2CN(C(=O)[C@@H](N)CCSC)C2)c1,23.9
4,CC(=O)NC1CCN(c2nc(N(C)C)nc3c2CCN(C(C)=O)C3)CC1,58.9
5,O=C(COc1ccc2c(c1)CCC2)NCc1ccco1,33.2
6,CCc1ncc2c(n1)CN(C(=O)COC)C2,-7.35
7,Cn1nc(C(=O)NCc2ccccc2C(F)(F)F)c2c1CCS(=O)(=O)C2,45.8
8,CC(C)c1nc2c(n1C)CCN(CC(=O)Nc1ccnn1C(C)C)C2,27.4
9,c1nc(CCC2CCCCN2)cc(N2CCCC2)n1 (stereo not drawn),32.8
10,CCOC(=O)c1n[nH]cc1-c1cncn1CCn1nc(C)c(Cl)c1C,-39.4
11,CCC(C)NC(=O)c1nnn(-c2ccc(Br)cc2)n1 (stereo not drawn),-10.6
12,COCCN1CCC(CNC(=O)C2(c3cc(C)cc(C)c3)CCC2)C1 (stereo not drawn),40.9
13,COc1ccc(CC(=O)N2CCCC(n3cc(C)cn3)C2)c(OC)c1 (stereo not drawn),7.08
14,O=C(C1=CCCC1)N1C[C@H]2CCC[C@@]2(COCc2ccncc2)C1,47.9
15,COc1ccc(C)cc1-n1cnnc1CC1CCNCC1,64.6
16,CCc1nc(CN2CCCC(NCc3nnc(C4CC4)n3C)C2)no1 (stereo not drawn),1.75
17,CN1CC(=O)N(c2ccsc2)CC12CCN(C(=O)N1CCCC1)C2 (stereo not drawn),-5.05
18,CC(C)CNC(=O)NC(=O)C(C)Nc1cccc(CN2CCOC2=O)c1 (stereo not drawn),-34.2
19,NC(=O)CC1CCN(C(=O)CCOc2ccc(Cl)cc2)CC1,23.2
20,OCC1CCN(c2ccc(NCc3ccsc3)nc2)CC1,54.4
21,Cc1cccc(CN2C(=O)CC[C@@H]3[C@H]2CCN3Cc2cccnc2)n1,31.1
22,Cc1ccc(NCc2nc3n(n2)CCCCC3)c(C)c1,2.69
23,CN(Cc1cnn(C)c1)C1CCN(c2cccc(-c3cscn3)c2)CC1,45.6
24,Cn1cc(C(=O)NCc2cn3c(n2)CN(Cc2ccccn2)CC3)cn1,53
25,O=C1CCCc2[nH]c(=O)c(C(=O)N3CCc4ccccc4C3)cc21,14.1
26,CCN(Cc1ccco1)C(=O)NCC(C)N1CCc2sccc2C1 (stereo not drawn),-3.72
27,CC(C(N)=O)N(C)Cc1ccccc1C(F)(F)F (stereo not drawn),56.8

row,Compound,INHIBITION [%]
1,Cc1cccc(CN2C[C@@H]3[C@@H](C(=O)NCC(C)C)CCS(=O)(=O)[C@@H]3C2)c1,-41.9
2,CN(Cc1cncnc1)[C@@H]1CN(C(=O)C2CC2)[C@@H]2CCCO[C@H]12,-7.7
3,Cc1c(C)n2c(SCC(=O)N3CCC(C)CC3)nnc2[nH]c1=O,-5.1
4,Cc1ccc(OCC2CCCN(c3cc(C(N)=O)ccn3)C2)cc1 (stereo not drawn),26.5
5,NCCNS(=O)(=O)Cc1ccc(Br)cc1,16.9
6,O=C(COCc1ccccc1Cl)Nc1ccnn1CC1CCOC1 (stereo not drawn),42.1
7,O=C(c1ccc(F)cc1)N1C[C@@H]2COC[C@]2(COc2cccnc2)C1,55.7
8,CCC1CN(CC(=O)NCCN2CCCC2)c2ccccc2S1 (stereo not drawn),18.3
9,Cn1ncc2c1CCCC2NCc1cc(Br)cs1 (stereo not drawn),31.1
10,COCCO[C@@H]1CCN(c2cc(OC)ncn2)[C@H]1Cc1cnn(C)c1,14.6
11,C[C@H](NC(=O)C1CCCC1)c1nc2cc(-c3ccc(F)cc3)ncn2n1,58.1
12,CN(C)c1ccc(C(=O)Nc2ccn(CCc3ccncc3)n2)cn1,-17.7
13,O=c1c2sccc2nc2n1CCN(Cc1ccc(F)c(F)c1)CC2,31.6
14,CN1CCO[C@@H]2CN(S(=O)(=O)c3ccc(F)cc3)CC[C@@H]2C1,16.9
15,O=S(=O)(N1CCCCCC1)N1CCN(Cc2ccc(F)cc2Br)CC1,71.2
16,CCCc1cc(=O)n(CC(=O)NCCOC)c(-n2nc(C)cc2C)n1,28.7
17,Cc1cc(C)c(CNC(=O)C2CCN(c3cnccn3)CC2)c(=O)[nH]1,12.255
18,CNC(=O)C1(C)CN(c2nc(C)cc(C)n2)CCO1 (stereo not drawn),-3.94
19,Cc1ccc(N2CC[C@H]3C[C@H](C(=O)NCc4ccco4)O[C@H]3C2)nn1,14.5
20,O=C(c1cnccn1)N1CCCC2(CCN(c3ccccn3)C2)C1 (stereo not drawn),-16.1
21,CC(=O)N1CCC(c2nc3ccc(NC4CCC4)cn3n2)CC1,9.51
22,O=C(Nc1cnccn1)[C@H]1CC[C@@H]2[C@@H](CCN2Cc2ccccn2)O1,-5.08
23,CC1CCN(S(=O)(=O)N2CCc3sccc3C2)CC1,19.7
24,O=C(Cn1cccn1)N1CCC(Oc2ccc(C(F)(F)F)cn2)CC1,40
25,NC(=O)COc1ccc(CN2CCC(O)(CN3CCCCC3)C2)cc1Cl (stereo not drawn),50.5
26,CC(C)CCN(C(=O)CCn1cc(S(N)(=O)=O)cn1)C1CC1,11.4
